Assay results published in PubChem BioAssay AID1159580 (chemical genetic matrix, 2015).
“And” between values parts separate entries of the source, which are not always exact repeats. Equal values may be shown once. The campaign covered roughly 5,500 compounds. About 2,000 (36%) were called active. Another 18% or so got no clear call; they are omitted. This is one part of the list. Unmarked numbers belong to inactive results. Cut-off read from the data, not from the text of the source: active = normalized growth mostly below about 0.91 (no sharp cut-off); inconclusive = no clear call, values can overlap the other calls; inactive = mostly above about 0.92.

Assay: chemical genetic growth profiling, strain panel (AID 1159580);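 note: tested at 20 µM; growth read once vehicle control cultures reached saturation at 30 °C; 1 = growth at the plate median or of vehicle wells; lower values mean less growth of the strain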
Details: growth OD

CC/C(=C(\c1ccccc1)c1ccc(OCCN(C)C)cc1)c1ccccc1
normalized growth (S. cerevisiae deletion strains, locus YKL009W, strain mrt4, active compounds read low): 0.79 (active)
normalized growth (S. cerevisiae deletion strains, locus YKL068W, active compounds read low): 1
normalized growth (S. cerevisiae deletion strains, locus YKL085W, strain MDH1 (second series), active compounds read low): 0.952
normalized growth (S. cerevisiae deletion strains, locus YKL085W, strain MDH1, active compounds read low): 0.952
normalized growth (S. cerevisiae deletion strains, locus YKL160W, strain elf1, active compounds read low): 0.13 (active)
normalized growth (S. cerevisiae deletion strains, locus YKL190W, strain CNB1, active compounds read low): 0.045 (active)
normalized growth (S. cerevisiae deletion strains, locus YKR001C, strain vps1, active compounds read low): 0.064 (active)
normalized growth (S. cerevisiae deletion strains, locus YKR026C, strain gcn3, active compounds read low): 0.184 (active)
normalized growth (S. cerevisiae deletion strains, locus YKR091W, strain srl3, active compounds read low): 0.0995 (active)
normalized growth (S. cerevisiae deletion strains, locus YLL001W, strain dnm1, active compounds read low): 0.0862 (active)
normalized growth (S. cerevisiae deletion strains, locus YLL026W, active compounds read low): 0.0741 (active)
normalized growth (S. cerevisiae deletion strains, locus YLL041C, strain sdh2, active compounds read low): 0.115 (active)
normalized growth (S. cerevisiae deletion strains, locus YLR027C, strain aat2, active compounds read low): 0.0818 (active)
normalized growth (S. cerevisiae deletion strains, locus YLR039C, strain RIC1, active compounds read low): 0.0749 (active)
normalized growth (S. cerevisiae deletion strains, locus YLR058C, strain SHM2, active compounds read low): 0.0464 (active)
normalized growth (S. cerevisiae deletion strains, locus YLR102C, strain apc9, active compounds read low): 0.0601 (active)
normalized growth (S. cerevisiae deletion strains, locus YLR113W, strain HOG1, active compounds read low): 0.822 (active)
normalized growth (S. cerevisiae deletion strains, locus YLR221C, strain rsa3, active compounds read low): 0.121 (active)
normalized growth (S. cerevisiae deletion strains, locus YLR258W, strain gsy2, active compounds read low): 0.0791 (active)
normalized growth (S. cerevisiae deletion strains, locus YLR262C, strain YPT6 (second series), active compounds read low): 0.182 (active)
normalized growth (S. cerevisiae deletion strains, locus YLR262C, strain YPT6, active compounds read low): 0.0867 (active)
normalized growth (S. cerevisiae deletion strains, locus YLR268W, strain sec22, active compounds read low): 0.0695 (active)
normalized growth (S. cerevisiae deletion strains, locus YLR320W, strain mms22, active compounds read low): 0.171 (active)
normalized growth (S. cerevisiae deletion strains, locus YLR330W, strain CHS5, active compounds read low): 0.0509 (active)
normalized growth (S. cerevisiae deletion strains, locus YLR342W, strain FKS1 (second series), active compounds read low): 0.0626 (active)
normalized growth (S. cerevisiae deletion strains, locus YLR342W, strain FKS1, active compounds read low): 0.0912 (active)
normalized growth (S. cerevisiae deletion strains, locus YLR357W, strain rsc2, active compounds read low): 0.181 (active)
normalized growth (S. cerevisiae deletion strains, locus YLR370C, strain arc18, active compounds read low): 0.0663 (active)
normalized growth (S. cerevisiae deletion strains, locus YLR371W, strain rom2, active compounds read low): 0.0629 (active)
normalized growth (S. cerevisiae deletion strains, locus YLR384C, strain iki3, active compounds read low): 0.223 (active)
normalized growth (S. cerevisiae deletion strains, locus YLR418C, strain cdc73, active compounds read low): 0.105 (active)
normalized growth (S. cerevisiae deletion strains, locus YML016C, strain PPZ1, active compounds read low): 0.0451 (active)
normalized growth (S. cerevisiae deletion strains, locus YML032C, strain rad52, active compounds read low): 0.0687 (active)
normalized growth (S. cerevisiae deletion strains, locus YML120C, strain ndi1, active compounds read low): 0.114 (active)
normalized growth (S. cerevisiae deletion strains, locus YML124C, strain tub3, active compounds read low): 0.0591 (active)
normalized growth (S. cerevisiae deletion strains, locus YMR058W, strain fet3, active compounds read low): 0.0718 (active)
normalized growth (S. cerevisiae deletion strains, locus YMR078C, strain ctf18, active compounds read low): 0.0689 (active)
normalized growth (S. cerevisiae deletion strains, locus YMR125W, strain sto1, active compounds read low): 0.131 (active)
normalized growth (S. cerevisiae deletion strains, locus YMR129W, active compounds read low): 0.0877 (active)
normalized growth (S. cerevisiae deletion strains, locus YMR205C, strain PFK2, active compounds read low): 0.172 (active)
normalized growth (S. cerevisiae deletion strains, locus YMR223W, strain ubp8, active compounds read low): 0.0676 (active)
normalized growth (S. cerevisiae deletion strains, locus YMR231W, strain pep5, active compounds read low): 0.0689 (active)
normalized growth (S. cerevisiae deletion strains, locus YMR263W, strain SAP30, active compounds read low): 0.0557 (active)
normalized growth (S. cerevisiae deletion strains, locus YMR307W, strain GAS1, active compounds read low): 0.103 (active) and 0.123 (active)
normalized growth (S. cerevisiae deletion strains, locus YNL067W, strain RPL9B, active compounds read low): 0.0484 (active)
normalized growth (S. cerevisiae deletion strains, locus YNL071W, strain lat1, active compounds read low): 0.165 (active)
normalized growth (S. cerevisiae deletion strains, locus YNL128W, strain TEP1, active compounds read low): 0.0645 (active)
normalized growth (S. cerevisiae deletion strains, locus YNL153C, strain GIM3, active compounds read low): 0.0543 (active)
normalized growth (S. cerevisiae deletion strains, locus YNL175C, strain NOP13, active compounds read low): 0.968
normalized growth (S. cerevisiae deletion strains, locus YNL183C, strain NPR1, active compounds read low): 0.901
normalized growth (S. cerevisiae deletion strains, locus YNL197C, strain WHI3, active compounds read low): 0.704 (active)
normalized growth (S. cerevisiae deletion strains, locus YNL209W, strain ssb2, active compounds read low): 0.1 (active)
normalized growth (S. cerevisiae deletion strains, locus YNL224C, strain SQS1, active compounds read low): 0.206 (active)
normalized growth (S. cerevisiae deletion strains, locus YNL233W, strain BNI4, active compounds read low): 0.0506 (active)
normalized growth (S. cerevisiae deletion strains, locus YNL248C, strain rpa49, active compounds read low): 0.555 (active)
normalized growth (S. cerevisiae deletion strains, locus YNL250W, strain rad50, active compounds read low): 0.999
normalized growth (S. cerevisiae deletion strains, locus YNL271C, strain bni1, active compounds read low): 0.953
normalized growth (S. cerevisiae deletion strains, locus YNL298W, strain CLA4, active compounds read low): 0.744 (active)
normalized growth (S. cerevisiae deletion strains, locus YNL307C, strain MCK1, active compounds read low): 0.0675 (active)
normalized growth (S. cerevisiae deletion strains, locus YNL322C, strain KRE1 (second series), active compounds read low): 1.07
normalized growth (S. cerevisiae deletion strains, locus YNL322C, strain KRE1, active compounds read low): 0.0467 (active) and 0.567 (active)
normalized growth (S. cerevisiae deletion strains, locus YNR049C, strain mso1, active compounds read low): 0.0842 (active)
normalized growth (S. cerevisiae deletion strains, locus YNR052C, strain pop2, active compounds read low): 0.0611 (active)
normalized growth (S. cerevisiae deletion strains, locus YOL006C, strain TOP1, active compounds read low): 0.0917 (active)
normalized growth (S. cerevisiae deletion strains, locus YOL012C, strain htz1): 0.187 (active)
normalized growth (S. cerevisiae deletion strains, locus YOL147C, strain pex11, active compounds read low): 0.0578 (active)
normalized growth (S. cerevisiae deletion strains, locus YOR001W, strain rrp6, active compounds read low): 0.431 (active)
normalized growth (S. cerevisiae deletion strains, locus YOR061W, strain CKA2, active compounds read low): 0.0446 (active)
normalized growth (S. cerevisiae deletion strains, locus YOR069W, strain VPS5, active compounds read low): 0.0459 (active)
normalized growth (S. cerevisiae deletion strains, locus YOR070C, strain gyp1, active compounds read low): 0.0646 (active)
normalized growth (S. cerevisiae deletion strains, locus YOR080W, strain dia2, active compounds read low): 0.408 (active)
normalized growth (S. cerevisiae deletion strains, locus YOR083W, strain WHI5 (second series), active compounds read low): 0.185 (active)
normalized growth (S. cerevisiae deletion strains, locus YOR083W, strain WHI5, active compounds read low): 0.0831 (active)
normalized growth (S. cerevisiae deletion strains, locus YOR106W, strain vam3, active compounds read low): 0.0773 (active)
normalized growth (S. cerevisiae deletion strains, locus YOR136W, strain idh2, active compounds read low): 0.0725 (active)
normalized growth (S. cerevisiae deletion strains, locus YOR144C, strain elg1, active compounds read low): 0.0595 (active)
normalized growth (S. cerevisiae deletion strains, locus YOR184W, strain ser1, active compounds read low): 0.0775 (active)
normalized growth (S. cerevisiae deletion strains, locus YOR231W, strain MKK1, active compounds read low): 0.894
normalized growth (S. cerevisiae deletion strains, locus YOR265W, strain rbl2, active compounds read low): 0.0798 (active)
normalized growth (S. cerevisiae deletion strains, locus YOR270C, strain vph1, active compounds read low): 0.136 (active)
normalized growth (S. cerevisiae deletion strains, locus YOR290C, strain snf2, active compounds read low): 0.125 (active)
normalized growth (S. cerevisiae deletion strains, locus YOR316C, strain cot1, active compounds read low): 0.0588 (active)
normalized growth (S. cerevisiae deletion strains, locus YPL051W, strain arl3, active compounds read low): 0.136 (active)
normalized growth (S. cerevisiae deletion strains, locus YPL055C, strain LGE1, active compounds read low): 0.0697 (active)
normalized growth (S. cerevisiae deletion strains, locus YPL078C, strain atp4, active compounds read low): 0.288 (active)
normalized growth (S. cerevisiae deletion strains, locus YPL106C, strain sse1, active compounds read low): 0.114 (active)
normalized growth (S. cerevisiae deletion strains, locus YPL240C, strain hsp82, active compounds read low): 0.106 (active)
normalized growth (S. cerevisiae deletion strains, locus YPL241C, strain CIN2, active compounds read low): 0.0469 (active)
normalized growth (S. cerevisiae deletion strains, locus YPL256C, strain CLN2, active compounds read low): 0.815 (active)
normalized growth (S. cerevisiae deletion strains, locus YPR119W, strain clb2, active compounds read low): 0.0696 (active)
normalized growth (S. cerevisiae deletion strains, locus YPR141C, strain kar3, active compounds read low): 1.04
normalized growth (S. cerevisiae deletion strains, locus YPR163C, strain tif3, active compounds read low): 0.0696 (active)
normalized growth (S. cerevisiae deletion strains, locus YPR167C, strain met16, active compounds read low): 0.0609 (active)
normalized growth (S. cerevisiae deletion strains, strain wtn01, active compounds read low): 0.0608 (active)
normalized growth (S. cerevisiae strains, strain wild type, active compounds read low): 0.0464 (active)
